IL-1B inflam inh – inhibitors of inflammasome signaling (IL-1 beta secretion); AID 743279; 360,000 compounds, 4.7% hits; activity change, % at 57.5 µM; THP-1 LPS/ATP IL-1B secretion, AlphaLISA, 16 h; hits give low values; in the data active = activity change below about -50%; inconclusive = mostly about -30% to -49%
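THP-1 cells pretreated 1 hr with compounds (up to 57.5 uM final), then stimulated with LPS (250 ng/mL final) plus ATP (1.25 mM final); secreted IL-1B measured by AlphaLISA after 16 hr, decreased signal indicating inhibition.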
HT1080NT lethal – kills 2HG-producing HT-1080-NT fibrosarcoma cells | HT-1080-NT fibrosarcoma viability, CellTiter-Glo ATP luminescence, 48 h | Potency, µM (top dose mostly 46.1 µM), for the others: top-dose activity, negative = less viability, most hits filed as cytotoxic | 360,000 compounds, 1.6% hits;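 note: NT is the 2HG producing partner of a matched IDH1 knockdown line; potency is the fitted concentration of half-maximal effect; 0% = DMSO-treated cells and -100% = media-only wells without cells; nearly all actives have a fitted effect of over 55% in size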
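Compounds were tested in concentration-response format on HT-1080-NT cells for 48 hours at 37 degrees C. Cell viability came from CellTiter-Glo luminescence; curves were classified by r2, response magnitude and activity.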
HT1080 IDH1KD tx – kills HT-1080 cells with IDH1 knockdown | HT-1080 IDH1 knockdown viability, ATP luminescence, 48 h | Potency, µM (highest dose often 46.1 µM), for inactives: at the highest dose activity, negative = toxicity, actives largely listed as cytotoxic | 360,000 compounds, 2% hits | AID 686971;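 note: potency is the fitted concentration of half-maximal effect; 0% = DMSO wells and -100% = cell-free medium wells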
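Viability of IDH1-knockdown HT-1080 fibrosarcoma cells was assessed by CellTiter-Glo after 48 h at 37 °C with titrated compound; concentration-effect curves were classified by fit quality and response size.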
DT40 TDP1 no CPT – qHTS for Inhibitors of human tyrosyl-DNA phosphodiesterase 1 (TDP1): qHTS in cells in absence of CPT | DT40 Tdp1-/- hTDP1 cells, no CPT, ATP luminescence, 48 h | 420,000 compounds, 15% hits | AID 686978, 2013 | Potency, µM (top dose mostly 46.2 µM), without a hit: at the highest dose activity change, negative = growth inhibition, most hits filed as inhibitors; note: potency is the fitted concentration of half-maximal effect; nearly all actives have a fitted effect of over 55% in size
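Cells were dispensed at 400 per well, compounds added by pin tool, plates incubated ≥48 hr at 37 °C, then CellTiter-Glo added for 30 min at room temperature before luminescence reading. Line: DT40 Tdp1-/- complemented with hTDP1; camptothecin omitted.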
TDP1 cell CPT – DT40-hTDP1 cell growth loss with CPT. 420,000 compounds, 12% hits. chicken DT40 Tdp1-/-;hTDP1 cells + 20 nM CPT, ATP luminescence, 48 h. Potency, µM (doses to about 46.2 µM), without a hit: top-dose activity change, negative = growth inhibition, actives largely listed as inhibitors. AID 686979; note: potency is the fitted concentration of half-maximal effect; nearly all actives have a fitted effect of over 55% in size
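Chicken DT40 Tdp1-/- cells complemented with human TDP1, 400 cells/well, exposed to compounds plus 20 nM camptothecin for at least 48 h at 37 C; viability read as ATP content by CellTiter-Glo luminescence.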
* marks the source's active call; other numbers are inactive results. Hits are enriched below; roughly 19% of the tested compounds scored in any of these assays. Unless noted, calls come from the whole dose curve; as a rule, active = well fitted curve in the direction sought with a large enough effect; inconclusive = small, poorly fitted or top-dose-only effect, or another doubt; inactive = no such curve, though single readings can be large; an effect the other way counts as inactive or inconclusive. Unless noted, % is set by controls: 0 for no effect and ±100 for the full control effect.

What do the screens show for `Cc1cnc(CN2CCc3c([nH]c4ccccc34)C2CC(C)C)[nH]1` (stereo unspecified)?
IL-1B inflam inh: inconclusive; HT1080NT lethal: -20.6%; HT1080 IDH1KD tx: -8.6%; DT40 TDP1 no CPT: inconclusive; TDP1 cell CPT: inconclusive

What do the screens show for `O=C1OC(c2ccccc2)Cc2cc(C(=O)N3CCN(c4ccc(F)cc4)CC3)ccc21` (stereo unspecified)?
IL-1B inflam inh: -13.1; HT1080NT lethal: -1.5%; HT1080 IDH1KD tx: -18.4%; DT40 TDP1 no CPT: inconclusive; TDP1 cell CPT: 18.4µM*

What do the screens show for `COc1ccc(C2(CNC(=O)c3ccc(Br)o3)CCOCC2)cc1`?
IL-1B inflam inh: 4.6; HT1080NT lethal: 6.6%; HT1080 IDH1KD tx: 8.8%; DT40 TDP1 no CPT: inconclusive; TDP1 cell CPT: -28.0%

How did CCOc1ccc(C(NC(=O)CC)c2c(O)ccc3ccccc23)cc1 (stereo unspecified) do in these assays?
IL-1B inflam inh: 4.5; HT1080NT lethal: inconclusive; HT1080 IDH1KD tx: inconclusive; DT40 TDP1 no CPT: inconclusive; TDP1 cell CPT: -81.6%

Results for Cc1cc(C)cc(N2CCn3c2nc2c3c(=O)n(Cc3ccc(Cl)cc3)c(=O)n2C)c1 ?
DT40 TDP1 no CPT: -6.4%; TDP1 cell CPT: -2.7%

What do the screens show for `Cc1cccc(CC(C)NC(=O)c2cc(COc3ccc(C)c(C)c3)on2)n1` (stereo unspecified)?
IL-1B inflam inh: inconclusive; HT1080NT lethal: -10.0%; HT1080 IDH1KD tx: -22.1%; DT40 TDP1 no CPT: 20.6µM*; TDP1 cell CPT: 20.6µM*

Results for COC(=O)c1cc(S(=O)(=O)NCC2CCN(CCc3cccs3)CC2)cn1C ?
IL-1B inflam inh: -21.6; HT1080NT lethal: 2.4%; HT1080 IDH1KD tx: -4.4%; DT40 TDP1 no CPT: 18.8%; TDP1 cell CPT: -6.2%

Results for COC(=O)c1c(-c2ccsc2)sc2ccc(-c3cc(OC)c(OC)c(OC)c3)cc12 ?
IL-1B inflam inh: 0.5; HT1080NT lethal: -10.2%; HT1080 IDH1KD tx: 0.1%; DT40 TDP1 no CPT: 9.2µM*; TDP1 cell CPT: inconclusive

Results for CCOc1ccc(S(=O)(=O)NCCC(=O)N2CCN(c3ccc(OC)cc3)CC2)cc1 ?
IL-1B inflam inh: -4.3; HT1080NT lethal: -2.6%; HT1080 IDH1KD tx: -2.3%; DT40 TDP1 no CPT: 20.6µM*; TDP1 cell CPT: inconclusive

Results for Nc1nonc1-n1nnc(C(=O)N/N=C/c2cccc(Cl)c2Cl)c1CN1CCCC1 ?
IL-1B inflam inh: 25.9; HT1080NT lethal: -0.2%; HT1080 IDH1KD tx: 1.6%; DT40 TDP1 no CPT: 14.6µM*; TDP1 cell CPT: 8.2µM*

How did O=C(NCC1CCN(c2ccc(S(=O)(=O)N3CCOCC3)cc2)CC1)Nc1ccccc1F do in these assays?
IL-1B inflam inh: -12.0; HT1080NT lethal: 0.6%; HT1080 IDH1KD tx: -0.3%; DT40 TDP1 no CPT: 20.6µM*; TDP1 cell CPT: inconclusive

Results for C[C@@H]1CCCCO[C@@H](CN(C)Cc2ccccc2)[C@@H](C)CN([C@H](C)CO)C(=O)c2cc(NC(=O)Nc3cccc4ccccc34)ccc2O1 ?
IL-1B inflam inh: 19.8; HT1080NT lethal: -16.0%; HT1080 IDH1KD tx: -23.3%; DT40 TDP1 no CPT: 20.6µM*; TDP1 cell CPT: -12.3%

Results for O=C(CC(C(=O)O)n1ccnc1)c1ccc(Cl)cc1 (stereo unspecified) ?
DT40 TDP1 no CPT: 7.08µM*; TDP1 cell CPT: 7.08µM*

Results for CCOc1cc(/C=N/NC(=O)c2nn(C)cc2Br)ccc1OCc1ccccc1 ?
IL-1B inflam inh: 27.8; HT1080NT lethal: -0.8%; HT1080 IDH1KD tx: 9.8%; DT40 TDP1 no CPT: 10.3µM*; TDP1 cell CPT: 14.6µM*

How did NC1=C([N+](=O)[O-])C(c2ccc(F)cc2)C2=C(CCCC2=O)O1 (stereo unspecified) do in these assays?
IL-1B inflam inh: -15.2; HT1080NT lethal: 12.0%; HT1080 IDH1KD tx: 21.7%; DT40 TDP1 no CPT: 10.3%; TDP1 cell CPT: 0.9%

Results for O=C(c1cccs1)N1CCN(c2cccc(Cl)c2)CC1 ?
IL-1B inflam inh: -14.0; HT1080NT lethal: 1.3%; HT1080 IDH1KD tx: -0.3%; DT40 TDP1 no CPT: -1.5%; TDP1 cell CPT: -10.0%

Source: PubChem (National Center for Advancing Translational Sciences (NCATS))
